According to PubChem BioAssay AID624330 (Southern Research Specialized Biocontainment Screening …, 2012):
About 2,100 (0.62%) of roughly 340,000 compounds were called active.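 The calls were made as follows: active = first-screen hits whose inhibition reached a set limit at any dose in the follow-up dose series; inconclusive = inhibition above the set first-screen limit but never retested; inactive = the rest.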 The list is a sample of the results. Measured potencies and affinities stand elsewhere.

target: Rac GTPase-activating protein 1 (Homo sapiens) (UniProt Q9H0H5); test: MgcRacGAP GTPase-activating activity inhibitors, confirmation, biochemical, ADP Hunter fluorescence, primary and confirmatory (AID 624330); conditions: MgcRacGAP-stimulated Rac1 GTP hydrolysis, at 30 µM, active compounds read high, GST-tagged Rac1 F28L mutant substrate;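 also: fluorescence reports GDP produced by GAP-driven GTP hydrolysis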
Sequence (Q9H0H5 whole entry, looked up): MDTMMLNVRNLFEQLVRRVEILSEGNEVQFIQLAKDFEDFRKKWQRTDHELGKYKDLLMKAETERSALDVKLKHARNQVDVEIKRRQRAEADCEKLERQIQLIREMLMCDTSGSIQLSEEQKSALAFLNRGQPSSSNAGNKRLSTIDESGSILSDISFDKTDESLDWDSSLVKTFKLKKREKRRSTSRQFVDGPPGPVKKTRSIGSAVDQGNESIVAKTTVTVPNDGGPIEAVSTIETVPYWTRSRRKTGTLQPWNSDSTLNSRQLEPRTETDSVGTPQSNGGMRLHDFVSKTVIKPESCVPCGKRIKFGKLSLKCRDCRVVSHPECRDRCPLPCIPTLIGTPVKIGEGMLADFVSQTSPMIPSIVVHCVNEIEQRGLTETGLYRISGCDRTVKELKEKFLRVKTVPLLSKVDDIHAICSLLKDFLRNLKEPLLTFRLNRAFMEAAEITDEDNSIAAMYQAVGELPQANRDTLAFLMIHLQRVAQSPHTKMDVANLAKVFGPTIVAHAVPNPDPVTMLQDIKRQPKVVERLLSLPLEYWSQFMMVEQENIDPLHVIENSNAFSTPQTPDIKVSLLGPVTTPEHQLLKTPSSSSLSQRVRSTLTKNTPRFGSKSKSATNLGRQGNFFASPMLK

inhibition, inactive:
NC(=O)c1ccc(NC(=O)CN2CCN(C(=O)c3ccco3)CC2)cc1 13.6%
CSc1cccc(CN2CCCC(CNC(=O)c3ccco3)C2)c1 (centres undefined) 8.31%
Cc1c(NC(=O)Nc2ccc(Cl)c(Cl)c2)sc(=S)n1C -8.84%
N#C/C(=C/c1cc(Cl)c(O)c(Cl)c1)C(=O)N1CCCCC1 10.9%
N#C/C(=C\c1cccc(O)c1)C(=O)N1CCCCC1 11.3%
O=C(O)c1ccc(/C=C2\CCCc3c2nc2ccccc2c3C(=O)O)cc1 3.69%
O=C(O)c1c2c(nc3ccccc13)/C(=C/c1ccc(OC(F)F)cc1)CCC2 9.02%
CN(C)C(=O)CCc1ccc2c3c([nH]c2c1)[C@]1(C)[C@@H](C(=O)N2CCOCC2)C[C@H](CC(=O)NCc2cccc(C(F)(F)F)c2)C(=O)N1CC3 -2.92%
C/C(=N/NC(=O)c1cccc(Br)c1)C1CC2CCC1C2 (centres undefined) -6.86%
Cc1ccc(/C=C(/C#N)c2nc(CCN3C(=O)c4ccccc4C3=O)cs2)cc1 9.96%
CCN1CCN(C(C(=O)NC2CCCCC2)c2ccc(Cl)cc2)CC1 (centres undefined) 2.93%
CC(C(=O)NC(=O)NC1CCCCC1)N1CCN(c2ccccn2)CC1 (centres undefined) 4.4%
CC(C(=O)NC(=O)NC1CCCCC1)N1CCN(C(c2ccccc2)c2ccccc2)CC1 (centres undefined) 4.85%
COc1ccc(N2CCN(C(C)C(=O)N3CC(C)OC(C)C3)CC2)cc1 (centres undefined) 26.9%
CC(C(=O)NC1CCCC1)N1CCN(Cc2ccccc2)CC1 (centres undefined) 9.35%
CN1CCC(NC(=O)NC2CCCCC2)CC1 4.99%
CN1CCN(C(=O)NC2CCCCC2)CC1 13%
COc1ccc(N2CCN(C(C)C(=O)N3CCc4ccccc43)CC2)cc1 (centres undefined) 19.8%
C=CCN1C(=O)CS/C1=N\S(=O)(=O)c1ccc(Cl)cc1 -1.54%
CCOC(=O)c1c(C)n(C)c2ccc(OC)c([N+](=O)[O-])c12 8.57%
CCCOc1c(Br)cc(C(=O)NCC)cc1OC 13%
CSCCC(NS(=O)(=O)c1ccc2c(c1)oc(=O)n2C)C(=O)NCc1ccc(C)cc1 (centres undefined) 9.41%
CCCNC(=O)c1ccc(OC)cc1OC -1.98%
Cc1cccc(N=C2CCCC2C(=O)Nc2cccc(C)c2C)c1C (centres undefined) 5.77%
NC(=O)c1ccsc1NC(=O)COC(=O)c1cc(Cl)ccc1O 0.77%
CC(=O)NC(C(=O)c1ccccc1)N1CCCCC1 (centres undefined) 13.8%
Cc1ccc(/C=C2/NC(=O)[C@H](C)NC2=O)cc1 6.59%
CCN1C(=NCCOC)N[C@@H](CCc2ccccc2)[C@H](C(=O)OC)[C@H]1C 12.5%
C=C(C)CSc1nc2sc3c(c2c(=O)n1-c1ccccc1)CCN(C)C3 11.6%
O=C(NC1CCCCC1)N1CCN(c2ccc(Cl)cc2)CC1 6.94%
COc1cccc(N2CCN(C(=O)NC3CCCCC3)CC2)c1 2.77%
O=C(c1ccccc1Cc1ccccc1)N1CCN(S(=O)(=O)c2ccccc2Br)CC1 3.3%
COc1ccc(S(=O)(=O)N2CCN(C(=O)CCSc3ccccc3)CC2)cc1 7.76%
O=C(CNC(=O)c1ccccc1Br)N/N=C/c1ccco1 5.21%
O=C(c1ccc(S(=O)(=O)NCC2CCCO2)cc1)N1CCN(c2ccccc2F)CC1 (centres undefined) 5.89%
COc1ccc(S(=O)(=O)Cc2ccc(C(=O)N3CCN(c4ccc(Cl)cc4)CC3)o2)cc1 4.84%
COc1ccc(N2CCN(C(=O)c3ccc(CS(=O)Cc4ccc(Cl)cc4)o3)CC2)cc1 (centres undefined) 14%
C=CCN(Cc1ccc(Cl)s1)C(=O)c1cc(S(=O)(=O)N2CCOCC2)ccc1F 1.3%
COc1ccc(NC(=O)/C(=C\c2cc(OC)c(OC)cc2[N+](=O)[O-])NC(=O)c2ccccc2)cc1 9.89%
COc1cc(/C=C(/NC(=O)c2ccccc2)C(=O)Nc2ccccc2)c([N+](=O)[O-])cc1OC 4.35%
C=CCn1c(COc2ccccc2)nnc1SCC(=O)N/N=C/c1cc(Cl)ccc1O 11%
C=CCn1c(COc2ccccc2)nnc1SCC(=O)N/N=C/c1ccc(C)cc1 1.44%
C=CCn1c(CNc2ccccc2)nnc1SCC(=O)N/N=C/c1ccccc1O 3.95%
C=CCn1c(CNc2ccc(C)cc2)nnc1SCC(=O)N/N=C/c1ccc(O)cc1 30.4%
COc1c(N)c2c(c([N+](=O)[O-])c1OC)C(=O)OC2 -0.66%
C/C(=N\OCC(=O)Nn1c(=O)[nH]c2ccccc2c1=O)c1ccccc1 10.5%
Cc1cc(C)nc(NN=C(c2ccccc2)c2ccccc2)n1 7.14%
CC1=C(C(=O)Nc2ccccc2C(=O)NCCCOC(C)C)SCCO1 -0.28%
O=C(Nc1ccccc1)c1cccc(N2C(=O)C3C4C=CC(C4)C3C2=O)c1 (centres undefined) 8.69%
O=C(Nc1ccc(Br)cc1)c1cccc(N2C(=O)C3C4C=CC(C4)C3C2=O)c1 (centres undefined) 7.3%
CN1CCOCCOCCN(C)C1=O 8.52%
O=C(Cc1cccc2ccccc12)NC(=S)Nc1cccc(C(=O)O)c1 5.5%
O=C(N/N=C/c1ccc(O)cc1O)NC12CC3CC(CC(C3)C1)C2 15%
COc1ccc(/C=C2/S/C(=N/N=C3\CC4CCC3(C)C4(C)C)NC2=O)cc1 (centres undefined) 7.33%
COc1ccc(C=NNC(=S)NC23CC4CC(CC(C4)C2)C3)cc1OC 7.09%
O=C(N/N=C/c1ccncc1)NC12CC3CC(CC(C3)C1)C2 10.9%
COc1ccc(C=NNC(=O)NN=Cc2ccc(OC)c(OC)c2)cc1OC 3.42%
COc1ccc(/C=N/N=C2\CC3CCC2(C)C3(C)C)cc1O (centres undefined) 5.9%
COc1ccc(/C=N/NC(=O)C2C3CCCCC32)cc1OC (centres undefined) 10.4%
COc1cc(/C=N/NC(=O)NC23CC4CC(CC(C4)C2)C3)ccc1OCC(N)=O 7.72%
COc1ccc(C(=O)NCC(=O)N/N=C(\C)c2ccco2)cc1OC -0.25%
CCOC(=O)CNc1nc(Cl)nc(Nc2ccc(Cl)cc2)n1 -8.39%
CCCCn1nnc(N(C(=O)c2cccs2)C(=O)c2cccs2)n1 -4.48%
CC(C)CC(=O)NC(=S)Nc1ccc(N2CCOCC2)c(Cl)c1 2.66%
S=C(c1ccc(-c2ccc(Cl)cc2Cl)o1)N1CCCCC1 10.8%
O=C(COc1ccc(Cl)cc1)NNC(=O)c1ccncc1 8.55%
Cc1ccc(NC(=O)c2sccc2C)cc1S(=O)(=O)N(C)C 11.1%
COc1ccc2c(c1)C1NC(=S)N[C@@](C)(O2)C1C(=O)Nc1ccccc1 (some centres undefined) 9.66%
COc1nn(CC(=O)N2N=C(C(F)F)CC2(O)C(F)F)cc1[N+](=O)[O-] (centres undefined) 5.35%
CC(C)CN1CCC(=O)N([C@H](CN=[N+]=[N-])Cc2ccccc2)CC1 7.37%
O=C(NN=Cc1cc([N+](=O)[O-])ccc1O)c1cccc2ccccc12 4.07%
O=C(N/N=C/c1ccccc1O)NC12CC3CC(CC(C3)C1)C2 7.17%
COc1ccc(/C=N/NC(=O)NC23CC4CC(CC(C4)C2)C3)c(OC)c1 0.89%
COc1ccccc1N1CCN(C2CCCN(C(=O)c3ccsc3)C2)CC1 (centres undefined) 9.49%
Cc1nnc(SCC(=O)NNC(=O)COc2ccc(Cl)cc2)s1 3.46%
CCN(CC)c1ccc(C(=S)NCc2ccccc2)cc1 9.69%
CCN(CC)c1ccc(C(=O)NN)cc1 10%
CCN(CC)c1ccc(C(=C2C=CC(=[N+](CC)CC)C=C2)c2ccc(S(=O)(=O)O)cc2S(=O)(=O)[O-])cc1 25.4%
CCN(CC)c1ccc(C(=O)NNC(=O)CCNC(=O)c2ccccc2)cc1 7.48%
CC(C)(/C=N/NC(=O)CSCc1ccccc1Cl)CCC#N 4.57%
Cc1nc(NC(=O)C2CC2)sc1C(=O)Nc1ccccc1 12.6%
CCc1ccc(NS(=O)(=O)c2ccc3[nH]c(=O)[nH]c3c2)cc1 -4.35%
Cn1c(SCC(=O)NC2CCS(=O)(=O)C2)nnc1-c1ccco1 (centres undefined) -3.56%
O=C(CCNC(=O)c1ccccc1)NC1CCCc2ccccc21 (centres undefined) 6.57%
Cc1ccc(S(=O)(=O)NCCc2ccncc2)cc1[N+](=O)[O-] 2.26%
CCN(CC)S(=O)(=O)c1cccc(-c2n[nH]c(=S)n2/N=C/c2ccc(Br)cc2)c1 12.8%
CCN(CC)S(=O)(=O)c1cccc(-c2n[nH]c(=S)n2/N=C/c2ccc(OC)cc2)c1 8.14%
CC(=O)Nc1ccc(Oc2ccc(-c3noc(C)n3)cc2)cc1 10.9%
CC(NC(=O)Cc1cccc(C(F)(F)F)c1)c1ccc(F)cc1 (centres undefined) 0.98%
CCOC(=O)c1c(C)nsc1NC(=O)C1CCCCC1 -1.81%
CCOC(=O)c1sc(NC(C)=O)nc1C 6.36%
CCOC(=O)c1c(C)nsc1NCc1ccccc1 10.9%
CCOC(=O)c1sc(NC(=O)CC)nc1C 7.69%
O=C(NCCO)c1ccc(-c2nnc(N3CCOCC3)c3ccccc23)cc1 1.36%
